Among the data in PubChem BioAssay (NCATS) are z-score values, retold here.

This test is described as follows: qHTS for identification of novel therapeutic agents for treatment of microphthalmiaassociated transcription factor (MiT) renal cell carcinoma (RCC) (AID 1963991). The conditions noted are these: CellTiter-Glo, 48 h, stronger effect = lower value. The source says: PI: Marston Linehan Ph.D.
Urologic Oncology Branch, Center for Cancer Research (CCR)
National Cancer Institute (NCI), National Institute of Health (NIH), Bethesda, Maryland
MiT-Renal Cell Carcinoma (RCC) is characterized by genomic translocations involving microphthalmia-associated transcription factor (MiT) family members TFE3, TFEB, or MITF. MiT-RCC represents a specific subtype of sporadic RCC that is predominantly seen in young patients and can present with heterogeneous histological features making diagnosis challenging. Moreover, the disease biology of this aggressive cancer is poorly understood and there is no accepted standard of care therapy for patients with advanced disease. Tumor-derived cell lines have been established from human TFE3-RCC providing useful models for preclinical studies. TFE3-RCC tumor derived cell lines and their tissues of origin were characterized by IHC and gene expression analyses. An unbiased high-throughput drug screen was performed to identify novel therapeutic agents for treatment of MiT-RCC. Potential therapeutic candidates were validated in in vitro and in vivo preclinical studies. Mechanistic assays were conducted to confirm the on-target effects of drugs. The results of a high-throughput small molecule drug screen utilizing three TFE3-RCC tumor-derived cell lines identified five classes of agents with potential pharmacological efficacy, including inhibitors of phosphoinositide-3-kinase (PI3K) and mechanistic target of rapamycin (mTOR), and several additional agents, including the transcription inhibitor Mithramycin A. Upregulation of the cell surface marker GPNMB, a specific MiT transcriptional target, was confirmed in TFE3-RCC and evaluated as a therapeutic target using the GPNMB-targeted antibody-drug conjugate CDX-011. […] The results of the high-throughput drug screen and validation studies in TFE3-RCC tumor-derived cell lines have provided in vitro and in vivo preclinical data supporting the efficacy of the PI3K/mTOR inhibitor.
SEQUENCE No. (e.g., 1, 2, 3, etc.); […] (e.g., Cells, Incubation, Reagent, etc.); VALUE; DESCRIPTION.
1; Cells; 3 uL; white, solid-bottom Grenier assay plate.
2; Compounds; 23 nL; Kalypsis pin-tool (Wako USA).
3; Incubation; 48 hr; 37 C, 5% CO2, 95% humidity.
4; Reagent; 3 uL; CellTiter-Glo reagent (Promega).
5; Incubation; 15 min; room temperature.
6; Detection; Luminescence; ViewLux plate reader (PerkinElmer).
NOTES (numbers refer to Sequence numbers above)
1. Quantitative high-throughput screening (qHTS) of 1912 pharmacologically defined small molecule compounds was conducted on three TFE3-fusion cell lines bearing three different fusion partners (UOK109, UOK124, UOK145). Briefly, 500 cells in complete growth media were plated into white, solid-bottom, 1536-well tissue culture treated plates (Grenier Cat. 789173-F) using a Multidrop Combi cassette dispenser.
2. Twenty-three nanoliter of 1912 pharmacologically defined small molecule compounds of the NCATS Mechanism Interrogation PlatE (MIPE) version 4.0 were added to each assay plate using a Pintool Dispenser (Wako) equipped with 1536 pin head.
3. Plates were covered with stainless steel gasketed lids and incubated for 48 hours at standard cell culture conditions.
4. Viability was assessed by adding 3uL of CellTiter-Glo detection reagent (Promega).
5. Plates were covered with gasket lids and incubated for 15 minutes at room temperature.
6. Luminescence was measured on a ViewLux plate reader (PerkinElmer). Post-screen data processing used DMSO controls as 100% viability and empty wells as 0% viability and dose response curve fitting was done for all 11 concentrations for each compound.
(In general: qHTS replaces the single test concentration by a dilution series.)

The mark [1] stands for this setting: TFE3-RCC UOK109 viability, measured here: UOK109 Z-AUC.
Setting [2] is: TFE3-RCC viability, measured here: UOK124 Z-AUC.
Setting [3] is: TFE3-RCC viability, measured here: UOK145 Z-AUC.

Structures are written as SMILES. Results filed as inconclusive are left out.

With `CCOC(=O)c1ccc(OC(=O)CCCCCN=C(N)N)cc1`, the z-score is, setting by setting: under setting [1], 0.377; under setting [2], 0.137; under setting [3], -0.125.

Turning to `CC(N)C12CC3CC(CC(C3)C1)C2` (configuration not stated), the z-score runs as follows: under setting [1], 0.00344; under setting [2], 0.654; under setting [3], 0.503.

On to `CNS(=O)(=O)Cc1ccc2[nH]cc(CCN(C)C)c2c1`, for which the z-score was determined as 0.748 under setting [1], 0.938 under setting [2] and 0.747 under setting [3].

Take `CCN1CCCC1CNC(=O)c1cc(S(N)(=O)=O)ccc1OC` (configuration not stated): the z-score was 0.447 under setting [1], 0.683 under setting [2] and 0.799 under setting [3].

As for `N[C@@H](Cc1ccc(O)c(O)c1)C(=O)O`, the z-score reads like this: under setting [1], 0.912; under setting [2], 0.453; under setting [3], 0.282.

Take `CC1=NN(c2ccccc2)C(=O)C1`: the z-score was -4.96 under setting [1], 0.556 under setting [2] and -3.3 under setting [3].

For `Clc1ccccc1CN1CCc2sccc2C1`, the z-score runs as follows: under setting [1], 0.71; under setting [2], 0.609; under setting [3], 0.692.

Regarding `O=C(O)c1cn(C2CC2)c2cc(N3CCNCC3)c(F)cc2c1=O`, the z-score by setting is: under setting [1], 1.77; under setting [2], 0.661; under setting [3], 1.11.

`COc1c(N2CCNC(C)C2)c(F)cc2c(=O)c(C(=O)O)cn(C3CC3)c12` (configuration not stated) registered a z-score under setting [1] of 0.46, a z-score under setting [2] of 0.931 and a z-score under setting [3] of 0.897.

With `CCC(C)(C)c1ccc(CC(C)CN2C[C@@H](C)O[C@@H](C)C2)cc1` (some centres not stated), the z-score by setting is: under setting [1], 0.00856; under setting [2], 0.0457; under setting [3], 1.19.

As for `COc1ccc2c(c1)c(CC(=O)OCC(=O)O)c(C)n2C(=O)c1ccc(Cl)cc1`, the z-score under setting [1] amounted to 1.12, the z-score under setting [2] turned out to be 1.19 and the z-score under setting [3] is 0.507.

Turning to `COCCCOc1cc(C[C@@H](C[C@H](N)[C@@H](O)C[C@H](C(=O)NCC(C)(C)C(N)=O)C(C)C)C(C)C)ccc1OC`, the z-score reads like this: under setting [1], 1.1; under setting [2], 0.318; under setting [3], 1.4.

As to `COc1nc(N)nc2c1ncn2[C@@H]1O[C@H](CO)[C@@H](O)[C@@H]1O`, the z-score runs as follows: under setting [1], 0.831; under setting [2], 1.01; under setting [3], 0.757.

In the case of `CCn1cc(C(=O)O)c(=O)c2cc(F)c(N3CCNCC3)cc21`, the z-score by setting is: under setting [1], 1.12; under setting [2], 2.59; under setting [3], 1.26.
